{"source": "PubChem BioAssay (NCATS)", "note": "Some of the results follow. A call without a number means that no potency is given here. Records with an inconclusive call do not appear. Activity calls are given as the source filed them. Calls follow the shape of the dose curve; as a rule, active = well fitted inhibition curve with a large enough effect; inconclusive = small, poorly fitted or top-dose-only effect; inactive = no such curve, though single readings can be large or run the other way. Potency is read from the fitted curve at half-maximal effect.", "data": [{"experiment": "qHTS for Inhibitors of WRN Helicase: Thiazole Orange DNA Binding Counterscreen (AID 720499);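 also: drop in dye fluorescence marks compound binding to DNA; nearly all actives have a fitted effect of over 60% in size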", "conditions": "thiazole orange DNA binding displacement, fluorescence; series mostly up to 57.1 µM", "source_text": "Inhibition of DNA repair is proposed as a strategy for combating cancer. Synthetic lethality is an approach that exploits preexisting DNA repair deficiencies in certain tumors to develop inhibitors of DNA repair pathways that compensate for the tumor-associated DNA repair deficiency. Because helicases play critical roles in the DNA damage response and in DNA repair, particularly in actively dividing and replicating cells, characterization of synthetic lethal relationships of DNA helicases may be of value in developing improved anticancer treatment strategies; moreover, small molecules that specifically target a given DNA helicase may be useful for understanding its role in cellular nucleic acid metabolism. The goal of this project is to identify small molecule, non-covalent chemical inhibitors of the Werner syndrome (WS) helicase (WRN), which plays an important role in cell proliferation, the replication stress response, and DNA repair. […] The WRN gene product that is defective in the chromosomal instability disorder has DNA helicase and exonuclease activities and interacts with a number of nuclear proteins to maintain genomic stability.\nA 1536-well format, fluorescence based, high-throughput screen (AID 651768) has been developed in collaboration with the Brosh Laboratory at the National Institute of Aging (NIA) to screen for inhibitors of the WRN. The Thiazole Orange (ThO) DNA binding (TO-binding) is used to eliminate inhibitors that operate via nonspecific DNA binding. This displacement assay is miniaturized for a 1536-well format and utilizes a ThO dye bound to unlabeled DNA. Inactivation or no significant activity is the desired outcome for this assay.\nNIH Chemical Genomics Center [NCGC]\nNIH Molecular Libraries Probe Centers Network [MLPCN]\nAssay Submitter (PI): Robert Brosh, National Institute of Aging\nCompounds were added to a 4 uL mixture of 50 nM DNA and 100 nM ThO via pintool transfer. The fluorescence signal (excitation 480 nm, emission 530 nm) was measured after 15 min incubation at room temperature using the ViewLux CCD imager.", "values": [{"compound": "CCN(CC)CCOc1ccc2c(c1)C(=NNC(=O)c1ccccn1)c1cc(OCCN(CC)CC)ccc1-2", "Potency": "2.15 µM (active)"}, {"compound": "COc1ccc(Cl)cc1-c1cc(C(=O)Nc2cc(OC)c(OC)c(OC)c2)[nH]n1", "Potency": "inactive"}, {"compound": "CC1=NN(c2ccc(Cl)c(C(=O)O)c2)C(=O)/C1=C/c1ccc(-c2ccccc2[N+](=O)[O-])o1", "Potency": "inactive"}, {"compound": "CC(=O)N(C1=C(Cl)C(=O)c2ccccc2C1=O)c1ccc(C(=O)O)cc1", "Potency": "inactive"}, {"compound": "N#C/C(=C\\C1=C(N2CCOCC2)C(=C\\c2ccccc2)/CC1)C(=O)Nc1ccccc1F", "Potency": "inactive"}, {"compound": "CCOc1ccccc1C(=O)NCc1ccco1", "Potency": "inactive"}, {"compound": "O=c1[nH]c2ccccc2n2c(-c3ccccc3)nnc12", "Potency": "inactive"}, {"compound": "COc1cccc2c1C(=O)c1c(O)c3c(c(O)c1C2=O)CC(O)(C(C)=NNC(=O)c1ccc(Cl)c(Cl)c1)CC3OC1CC(N)C(O)C(C)O1", "note": "(stereo unspecified)", "Potency": "inactive"}, {"compound": "COC(=O)/C=C\\C(=O)Nc1cccc([N+](=O)[O-])c1", "Potency": "inactive"}, {"compound": "Cc1ccc(-c2nc(SCc3ccc(Br)cc3)n3[nH]c(=O)cc3n2)cc1", "Potency": "inactive"}, {"compound": "COc1ccc(Cl)cc1NC(=O)CCS(=O)(=O)c1ccc(Br)cc1", "Potency": "inactive"}, {"compound": "CCc1ccc2nc3sc(C(=O)Nc4nnc(CC)s4)c(N)c3cc2c1", "Potency": "inactive"}, {"compound": "CN1CCN(S(=O)(=O)c2cccc(C(=O)Nc3sccc3C#N)c2)CC1", "Potency": "inactive"}, {"compound": "O=C(Nc1ccccc1)c1nnsc1S(=O)(=O)c1ccc(Cl)cc1", "Potency": "inactive"}, {"compound": "CN(C)c1nc(Nc2ccc(Cl)c(Cl)c2)nc(N(C)C)n1", "Potency": "inactive"}, {"compound": "Cc1c(CC(=O)N2CCN(C(=O)C3COc4ccccc4O3)CC2)c(=O)oc2c(O)c(O)ccc12", "note": "(stereo unspecified)", "Potency": "inactive"}]}]}
